Laboratory results reported in PubChem BioAssay (Tox21).
Records with an inconclusive call do not appear. The source made the active and inactive calls. Unless noted, the call rests on the fitted dose curve; in most records, active means well fitted curve in the direction sought with a large enough effect in the repeat runs; inconclusive means weak or mixed curves; inactive means no such curve, though single readings can be large; an effect the other way counts as inactive or inconclusive.

How the values were obtained:
[1] = qHTS assay to identify small molecule agonists of the peroxisome proliferator-activated receptor delta (PPARd) signaling pathway - cell viability counter screen (AID 743211); further: on the % scale 0 is the no-effect control and ±100 the full control effect; nearly all actives have a fitted effect of over 55% in size
Procedure, shortened: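 PPARd-bla HEK293H cells (UAS-beta-lactamase reporter) were treated with compounds for 17 h at 37 C. Viability was then read in the same wells by CellTiter-Glo luminescence after 30 min at room temperature.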

[2] = target: Peroxisome proliferator-activated receptor delta (Homo sapiens) (UniProt Q03181); assay: qHTS assay to identify small molecule agonists of the peroxisome proliferator-activated receptor delta (PPARd) signaling pathway (AID 743212; calls by dose curve; further: on the % scale 0 is the no-effect control and ±100 the full control effect)
Peroxisome proliferator-activated receptor delta (Homo sapiens), sequence (Q03181 whole entry, looked up): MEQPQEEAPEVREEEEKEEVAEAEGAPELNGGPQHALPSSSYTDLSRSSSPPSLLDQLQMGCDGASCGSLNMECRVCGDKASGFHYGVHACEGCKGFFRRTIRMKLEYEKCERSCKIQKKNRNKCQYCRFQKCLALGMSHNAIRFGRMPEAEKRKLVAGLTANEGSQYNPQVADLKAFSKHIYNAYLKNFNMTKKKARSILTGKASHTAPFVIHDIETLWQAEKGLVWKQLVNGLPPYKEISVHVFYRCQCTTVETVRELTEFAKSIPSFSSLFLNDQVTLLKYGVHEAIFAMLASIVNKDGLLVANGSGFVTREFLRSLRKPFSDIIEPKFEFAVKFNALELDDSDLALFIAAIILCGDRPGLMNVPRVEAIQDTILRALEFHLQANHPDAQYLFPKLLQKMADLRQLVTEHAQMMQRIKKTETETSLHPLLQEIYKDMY
Procedure, shortened: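 Quantitative high-throughput agonist screen in a HEK293H beta-lactamase reporter line under UAS control. Compounds in DMSO, at 37 C. Fluorescence read after 2 h with FRET substrate at room temperature.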

[3] = qHTS assay to identify small molecule antagonists of the peroxisome proliferator-activated receptor delta (PPARd) signaling pathway - cell viability counter screen (AID 743213); further: on the % scale 0 is the no-effect control and ±100 the full control effect; nearly all actives have a fitted effect of over 50% in size
Procedure, shortened: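 In this counter screen, HEK293H cells carrying a UAS-beta-lactamase reporter are co-treated with test compounds and 300 nM L165041 (final) for 17 h at 37 C; cell viability is quantified by CellTiter-Glo luminescence.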

[4] = target: Peroxisome proliferator-activated receptor delta (Homo sapiens) (UniProt Q03181); assay: qHTS assay to identify small molecule antagonists of the peroxisome proliferator-activated receptor delta (PPARd) signaling pathway (AID 743215; active means well fitted inhibition curve with a large enough effect in the signal ratio in the repeat runs, not every such curve was filed as active; the % refers to the signal ratio;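 further: cells stimulated with agonist L165041 at 300 nM final during compound exposure; series mostly up to about 62 µM; on the % scale 0 is the no-effect control and ±100 the full control effect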)
Procedure, shortened: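 Read-out is beta-lactamase FRET fluorescence, measured 2 h after substrate addition at room temperature. Beforehand, UAS-bla HEK293H cells carrying the PPARd reporter were exposed to compounds with L165041 at 300 nM final for 17 h at 37 C.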

[5] = qHTS assay to identify small molecule agonists of the farnesoid-X-receptor (FXR) signaling pathway - cell viability counter screen (AID 743218); further: on the % scale 0 is the no-effect control and ±100 the full control effect; nearly all actives have a fitted effect of over 45% in size
Procedure, shortened: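 HEK 293T FXR-bla cells; 5 h pre-incubation, 16 h compound exposure at 37 C; LiveBLAzer substrate 2 h RT, then CellTiter-Glo 30 min RT, luminescence.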

[6] = qHTS assay to identify small molecule antagonists of the farnesoid-X-receptor (FXR) signaling pathway - cell viability counter screen (AID 743221; active means well fitted cell-killing curve with a large enough effect in the repeat runs, not every such curve was filed as active; further: on the % scale 0 is the no-effect control and ±100 the full control effect; nearly all actives have a fitted effect of over 50% in size)
Procedure, shortened: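 FXR-UAS-bla HEK 293T cells were treated with test compounds plus chenodeoxycholic acid (50 uM final) for 16 h at 37 C. Cell viability in the same wells was then read as CellTiter-Glo luminescence after 30 min at room temperature.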

[7] = target: Vitamin D3 receptor (Homo sapiens) (UniProt P11473); assay: qHTS assay to identify small molecule agonists of the vitamin D receptor (VDR) signaling pathway (AID 743222; calls by dose curve; further: on the % scale 0 is the no-effect control and ±100 the full control effect)
Vitamin D3 receptor (Homo sapiens), sequence (P11473 whole entry, looked up): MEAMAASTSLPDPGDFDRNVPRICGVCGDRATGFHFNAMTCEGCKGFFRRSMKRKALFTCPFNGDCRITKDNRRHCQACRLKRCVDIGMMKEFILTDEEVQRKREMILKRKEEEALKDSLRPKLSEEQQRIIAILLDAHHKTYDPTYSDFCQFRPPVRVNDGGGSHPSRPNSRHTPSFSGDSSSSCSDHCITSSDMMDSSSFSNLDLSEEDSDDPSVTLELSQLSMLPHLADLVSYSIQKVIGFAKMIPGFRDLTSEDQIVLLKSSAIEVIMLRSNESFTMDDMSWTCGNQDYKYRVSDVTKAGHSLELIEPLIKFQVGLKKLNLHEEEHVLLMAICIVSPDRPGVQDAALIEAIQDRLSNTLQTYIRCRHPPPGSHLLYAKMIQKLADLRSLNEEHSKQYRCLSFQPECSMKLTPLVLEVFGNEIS
Procedure, shortened: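 VDR-bla cells, 2,000/well; 4 h preincubation 37C; cpd (DMSO) 16 h; LiveBLAzer B/G substrate 2 h RT; fluorescence intensity read.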

[8] = qHTS assay to identify small molecule agonists of the vitamin D receptor (VDR) signaling pathway - cell viability counter screen (AID 743224); further: nearly all actives have a fitted effect of over 50% in size; further: potency means the concentration at half of the fitted maximal effect
Procedure, shortened: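 Luminescence from CellTiter-Glo, read after 30 min at room temperature, reports viability of VDR-bla cells treated with compounds for 16 h at 37C in the wells used for the beta-lactamase FRET read.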

[9] = qHTS assay to identify small molecule antagonists of the vitamin D receptor (VDR) signaling pathway - cell viability counter screen (AID 743225); further: on the % scale 0 is the no-effect control and ±100 the full control effect; nearly all actives have a fitted effect of over 50% in size
Procedure, shortened: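 VDR-bla HEK 293T cells, 4 h pre-incubation at 37C, then compound plus 1-alpha,25-dihydroxyvitamin D3 (3 nM final) for 16 h. After the beta-lactamase FRET read, CellTiter-Glo was added to the same wells; luminescence after 30 min at room temperature.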

[10] = qHTS assay to identify small molecule agonists of the NFkB signaling pathway (AID 1159509; active means well fitted curve in the direction sought with a large enough effect in the signal ratio in the repeat runs, not every such curve was filed as active; the % refers to the signal ratio; further: series mostly up to about 61 µM; on the % scale 0 is the no-effect control and ±100 the full control effect)
Procedure, shortened: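 After overnight attachment, reporter cells received test compounds, DMSO or positive controls and were incubated 5 hr at 37 C. FRET substrate was then added for 1.5 hr at room temperature before dual-emission fluorescence reading.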

[11] = qHTS assay to identify small molecule agonists of the NFkB signaling pathway - cell viability counter screen (AID 1159515; calls by dose curve; further: series mostly up to about 61 µM; on the % scale 0 is the no-effect control and ±100 the full control effect; nearly all actives have a fitted effect of over 55% in size)
Procedure, shortened: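 Luminescence from CellTiter-Glo (30 min, room temperature) gives viability, measured in the same wells as the beta-lactamase reporter read. Cells were NFkB-bla ME-180, 2,000 per well, treated 5 hr with compounds.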

[12] = qHTS assay to identify small molecule agonists of the endoplasmic reticulum stress response signaling pathway (AID 1159516; active means well fitted activation curve with a large enough effect in the signal ratio in the repeat runs, not every such curve was filed as active; the % refers to the signal ratio; further: on the % scale 0 is the no-effect control and ±100 the full control effect)
Procedure, shortened: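 Read-out is beta-lactamase cleavage of a FRET substrate (405 nm excitation; 460 and 530 nm emissions) in ESRE-bla HeLa cells after a 5 hr compound exposure at 37 C. Substrate incubation ran 2 hr at room temperature.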

[13] = qHTS assay to identify small molecule agonists of the endoplasmic reticulum stress response signaling pathway - cell viability counter screen (AID 1159517; calls by dose curve)
Procedure, shortened: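 Counter-screen wells were identical to the reporter wells. Cells were plated at 1,500 per well and dosed for 5 hr, then read for luminescence 30 min after CellTiter-Glo addition.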

[14] = target: Nuclear receptor ROR-gamma (Homo sapiens) (UniProt P51449); assay: qHTS assay to identify small molecule antagonists of the retinoid-related orphan receptor gamma (ROR-gamma) signaling pathway (AID 1159521)
Procedure, shortened: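 Tet-on RORγ CHO cells carrying a ROR response element–luciferase reporter were pretreated with compounds for 2 h, then induced with 1 uM (final) doxycycline hyclate for 16 h at 37 C. Antagonism was read as decreased ONE-Glo luminescence.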

[15] = qHTS assay to identify small molecule agonists of the AP-1 signaling pathway - cell viability counter screen (AID 1159525; calls by dose curve; further: nearly all actives have a fitted effect of over 55% in size)
Procedure, shortened: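 AP-1-bla ME-180 cells in Opti-MEM with 0.5% dialyzed FBS, compound exposure 5 h at 37 C in 15-point titration. Viability read in the same wells as ATP content by CellTiter-Glo luminescence, normalised to tetra-n-octylammonium bromide and DMSO controls.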

[16] = qHTS assay to identify small molecule agonists of the AP-1 signaling pathway (AID 1159526; calls by dose curve; further: on the % scale 0 is the no-effect control and ±100 the full control effect)
[17] = target: Vitamin D3 receptor (Homo sapiens) (UniProt P11473); assay: qHTS assay to identify small molecule antagonists of the vitamin D receptor (VDR) signaling pathway (AID 743223; active means well fitted inhibition curve with a large enough effect in the signal ratio in the repeat runs, not every such curve was filed as active; the % refers to the signal ratio; further: on the % scale 0 is the no-effect control and ±100 the full control effect)
Procedure, shortened: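 VDR-bla cells were plated, incubated 4 h at 37C, then given compound and 1alpha,25-dihydroxyvitamin D3 (3 nM final). After 16 h at 37C, LiveBLAzer B/G FRET substrate was added for 2 h at room temperature and fluorescence read.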

[18] = qHTS assay to identify small molecule antagonists of the retinoid-related orphan receptor gamma (ROR-gamma) signaling pathway - cell viability counter screen (AID 1159520)
Procedure, shortened: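 Tet-on ROR gamma CHO cells were given compounds for 2 hr, then doxycycline hyclate at 1 uM final, and incubated 16 hr at 37 C. Viability was measured as ATP content by CellTiter-Glo luminescence.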

[19] = target: Bile acid receptor (Homo sapiens) (UniProt Q96RI1); assay: qHTS assay to identify small molecule antagonists of the farnesoid-X-receptor (FXR) signaling pathway (AID 743217; active means well fitted inhibition curve with a large enough effect in the signal ratio in the repeat runs, not every such curve was filed as active; the % refers to the signal ratio; further: on the % scale 0 is the no-effect control and ±100 the full control effect)
Bile acid receptor (Homo sapiens), sequence (Q96RI1 whole entry, looked up): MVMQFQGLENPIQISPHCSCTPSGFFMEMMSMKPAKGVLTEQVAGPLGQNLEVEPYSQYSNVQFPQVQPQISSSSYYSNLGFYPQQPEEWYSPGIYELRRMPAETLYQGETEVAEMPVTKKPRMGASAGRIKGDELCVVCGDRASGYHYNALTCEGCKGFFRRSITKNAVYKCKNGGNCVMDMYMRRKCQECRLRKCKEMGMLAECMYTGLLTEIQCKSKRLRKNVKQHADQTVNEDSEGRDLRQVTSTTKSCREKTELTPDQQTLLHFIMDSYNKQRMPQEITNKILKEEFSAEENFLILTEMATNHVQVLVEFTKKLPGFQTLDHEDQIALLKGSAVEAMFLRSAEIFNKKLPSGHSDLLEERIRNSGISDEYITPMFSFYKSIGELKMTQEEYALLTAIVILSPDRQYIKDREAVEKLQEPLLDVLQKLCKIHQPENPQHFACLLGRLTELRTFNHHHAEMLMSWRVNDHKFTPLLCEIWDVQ
Procedure, shortened: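 HEK 293T FXR-UAS-bla, 5000 cells/well; compound + CDCA 50 uM final; 16 h, 37 °C; B/G FRET substrate 2 h RT; fluorescence.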

[20] = target: Bile acid receptor (Homo sapiens) (UniProt Q96RI1); assay: qHTS assay to identify small molecule agonists of the farnesoid-X-receptor (FXR) signaling pathway (AID 743220; active means well fitted activation curve with a large enough effect in the signal ratio in the repeat runs, not every such curve was filed as active; the % refers to the signal ratio; further: on the % scale 0 is the no-effect control and ±100 the full control effect)
Procedure, shortened: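 Beta-lactamase reporter under UAS control in GeneBLAzer FXR HEK 293T cells (5000/well) measured with LiveBLAzer FRET substrate after 2 h at room temperature. Compound exposure lasted 16 h at 37C.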

CC[C@H](C)C(=O)O[C@H]1C[C@H](O)C=C2C=C[C@H](C)[C@H](CC[C@@H](O)C[C@@H](O)CC(=O)O)[C@H]21
inactive: outcome [1] | outcome [2] | outcome [3] | outcome [4] | Potency [5] | outcome [6] | outcome [7] | Potency [8] | outcome [9] | outcome [10] | outcome [11] | outcome [12] | Potency [13] | outcome [14] | outcome [15] | outcome [16]

CCNC(=O)C1CC(C)CCC1C(C)C (stereo not drawn)
inactive: outcome [1] | outcome [2] | outcome [3] | outcome [4] | Potency [5] | outcome [6] | outcome [7] | outcome [17] | Potency [8] | outcome [10] | outcome [11] | outcome [12] | outcome [18] | outcome [14] | outcome [15] | outcome [16]

CC(=O)/C=C/C1C(C)=CCC(C)C1(C)C (stereo not drawn)
inactive: outcome [2] | outcome [3] | outcome [4] | Potency [5] | outcome [6] | outcome [7] | outcome [17] | Potency [8] | outcome [9] | outcome [10] | outcome [11] | outcome [12] | Potency [13] | outcome [14] | outcome [15] | outcome [16]

CO[C@@H]1[C@@H](OC(N)=O)[C@@H](O)[C@H](Oc2ccc3c(O)c(NC(=O)c4ccc(O)c(CC=C(C)C)c4)c(=O)oc3c2C)OC1(C)C
inactive: outcome [1] | outcome [2] | outcome [3] | outcome [4] | Potency [19] | Potency [5] | Potency [20] | outcome [6] | outcome [7] | outcome [17] | outcome [10] | outcome [11] | outcome [12] | Potency [13] | outcome [18] | outcome [14] | outcome [16]

CC(=O)NCc1c(I)c(NC(C)=O)c(I)c(C(=O)O)c1I
inactive: outcome [1] | Potency [5] | outcome [6] | outcome [7] | Potency [8] | outcome [9] | outcome [10] | outcome [11] | outcome [12] | Potency [13] | outcome [14] | outcome [15] | outcome [16]

CCC(C)NC(N)=O (stereo not drawn)
inactive: outcome [1] | outcome [2] | outcome [3] | outcome [4] | Potency [5] | outcome [6] | outcome [7] | outcome [17] | Potency [8] | outcome [9] | outcome [10] | outcome [11] | outcome [12] | Potency [13] | outcome [18] | outcome [14] | outcome [16]

CCCOC(=O)C(C)O (stereo not drawn)
active: Potency [8] 56.1 µM
inactive: outcome [2] | Potency [19] | Potency [5] | Potency [20] | outcome [6] | outcome [17] | outcome [9] | outcome [10] | outcome [11] | outcome [12] | Potency [13] | outcome [18] | outcome [14] | outcome [16]

COC(=O)C1CC(=O)C(C(=O)OC)CC1=O (stereo not drawn)
inactive: activity change, negative = cytotoxicity [1] -4.27% [at 5.95 µM] | activation [2] 3.55% [at 5.95 µM] | viability change, negative = cytotoxic [3] -19.8% [at 6.26 µM] | ratio activity, negative = inhibition [4] -19.7% [at 6.26 µM] | viability change, negative = cytotoxic [5] 25% [at 5.95 µM] | activity change, negative = cytotoxicity [6] -3.4% [at 5.95 µM] | activity change, negative = inhibition [17] 0.852% [at 6.95 µM] | activation [10] 0.23% [at 6.95 µM] | activity, negative = cytotoxic [11] 4.94% [at 6.95 µM] | activation [12] 4.12% [at 6.95 µM] | activity change, negative = cytotoxicity [13] 4.71% [at 6.95 µM] | activity, negative = cytotoxicity [18] 6.36% [at 8.39 µM] | activity change, negative = inhibition [14] 0.663% [at 8.39 µM] | activation [16] 1.04% [at 6.97 µM]

O=C(O)c1cc(Br)c(O)c(Br)c1
inactive: outcome [1] | outcome [2] | outcome [3] | Potency [19] | Potency [5] | Potency [20] | outcome [6] | outcome [7] | outcome [17] | Potency [8] | outcome [9] | outcome [10] | outcome [11] | outcome [12] | Potency [13] | outcome [18] | outcome [14] | outcome [16]

COc1ccc(S(=O)(=O)N2c3ccc(Cl)cc3[C@@](O)(c3ccccc3Cl)[C@H]2C(=O)N2CCC[C@@H]2C(N)=O)cc1OC
inactive: outcome [1] | outcome [2] | outcome [3] | outcome [4] | Potency [5] | outcome [6] | outcome [7] | outcome [17] | outcome [9] | outcome [10] | outcome [11] | outcome [12] | Potency [13] | outcome [14] | outcome [16]

COC(=O)[C@@H]1[C@H]2C[C@H]3c4[nH]c5ccccc5c4CCN3C[C@@H]2CC[C@@H]1O
inactive: outcome [1] | outcome [2] | outcome [3] | Potency [5] | outcome [6] | outcome [7] | outcome [17] | Potency [8] | outcome [10] | outcome [11] | outcome [12] | Potency [13] | outcome [14] | outcome [15] | outcome [16]

COC(=O)CCCCCCCC(=O)OC
inactive: outcome [3] | Potency [5] | outcome [6] | outcome [7] | outcome [17] | outcome [9] | outcome [10] | outcome [11] | outcome [12] | Potency [13] | outcome [14] | outcome [15] | outcome [16]

C=COCCOCCOCCOC=C
inactive: outcome [1] | outcome [2] | outcome [3] | outcome [4] | Potency [5] | outcome [6] | outcome [7] | outcome [17] | Potency [8] | outcome [9] | outcome [10] | outcome [11] | outcome [12] | outcome [18] | outcome [14] | outcome [15] | outcome [16]

O=C1c2ccccc2C(=O)N1CCl
inactive: outcome [2] | outcome [3] | outcome [4] | Potency [19] | Potency [5] | Potency [20] | outcome [6] | outcome [7] | Potency [8] | outcome [10] | outcome [11] | outcome [12] | Potency [13] | outcome [18] | outcome [14] | outcome [16]
